# From PubChem BioAssay (Tox21)
# Inconclusive results are not listed. Activity calls are given as the source filed them. Unless noted, the call rests on the fitted dose curve.
# Target: D(2) dopamine receptor (Homo sapiens) (UniProt P14416)
# Experiment: Dopamine D2 receptor (DRD2) small molecule agonists, cell-based qHTS assay (AID 1963594); further: nearly all actives have a fitted effect of over 35% in size
# Details: HEK293-DRD2 cAMP HTRF, agonist mode, 30 min; series mostly up to 92.4 µM; activation: at the top concentration
# Method in brief: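 cAMP accumulation in DRD2-HEK293 cells measured by HTRF after 1 h detection; compounds added 10 min before NKH477 (200nM […]) forskolin-analogue stimulation, 30 min at room temperature, with Ro20-1724 present at 0.1 mM final.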
# On the % scale 0 is the no-effect control and ±100 the full control effect.
# Sequence of D(2) dopamine receptor (Homo sapiens) (P14416 whole entry, looked up): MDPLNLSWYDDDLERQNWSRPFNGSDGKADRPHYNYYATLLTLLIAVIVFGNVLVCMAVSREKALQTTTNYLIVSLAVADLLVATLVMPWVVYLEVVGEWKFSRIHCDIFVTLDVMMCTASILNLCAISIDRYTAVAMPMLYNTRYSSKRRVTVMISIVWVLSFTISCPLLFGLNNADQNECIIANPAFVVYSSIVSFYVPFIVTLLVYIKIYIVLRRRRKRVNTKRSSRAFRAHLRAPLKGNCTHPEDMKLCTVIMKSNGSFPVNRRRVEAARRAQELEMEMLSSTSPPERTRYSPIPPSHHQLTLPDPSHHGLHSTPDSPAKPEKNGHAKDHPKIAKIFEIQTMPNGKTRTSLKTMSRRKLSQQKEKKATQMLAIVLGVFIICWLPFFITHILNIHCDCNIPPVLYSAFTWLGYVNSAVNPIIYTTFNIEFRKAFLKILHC
row,SMILES,activation
1,OC[C@H]1O[C@@H]2O[C@H]3[C@H](O)[C@@H](O)[C@@H](O[C@H]4[C@H](O)[C@@H](O)[C@@H](O[C@H]5[C@H](O)[C@@H](O)[C@@H](O[C@H]6[C@H](O)[C@@H](O)[C@@H](O[C@H]7[C@H](O)[C@@H](O)[C@@H](O[C@H]8[C@H](O)[C@@H](O)[C@@H](O[C@H]9[C@H](O)[C@@H](O)[C@@H](O[C@H]1[C@H](O)[C@H]2O)O[C@@H]9CO)O[C@@H]8CO)O[C@@H]7CO)O[C@@H]6CO)O[C@@H]5CO)O[C@@H]4CO)O[C@@H]3CO,4.57% [at 42.5 µM] (inactive)
2,CCCCCCCCCCCCOC(C)=O,0.326% (inactive)
3,S=C(S)NCCNC(=S)S,-3.78% (inactive)
4,C=Cc1ccc(C(C)(C)C)cc1,2.72% (inactive)
5,CCN[C@H]1C[C@H](C)S(=O)(=O)c2sc(S(N)(=O)=O)cc21,16% [at 42.5 µM] (inactive)
6,O=c1c2ccccc2oc2ccccc12,7.36% (inactive)
7,Nc1ncn([C@H]2C[C@H](O)[C@@H](CO)O2)c(=O)n1,0.874% [at 42.5 µM] (inactive)
8,CC(=O)Nc1ccc(S(=O)(=O)Cl)cc1,-2.59% (inactive)
9,CC(C)(C)C(=O)CCc1ccc(Cl)cc1,2.97% (inactive)
10,CC(=O)NNC(C)=O,0.376% (inactive)
11,O=[N+]([O-])c1ccc(Cl)cc1Cl,-0.632% (inactive)
12,OCC1CC=CCC1 (stereo not drawn),-1.01% (inactive)
13,C=CCN(CC=C)CC=C,-12.6% (inactive)
14,O=C(Cl)c1c(Cl)cccc1Cl,-2.59% (inactive)
15,NCCCN(CCO)CCO,-2.05% (inactive)
16,CC1=C(C(=O)O)N2C(=O)[C@@H](NC(=O)[C@H](N)C3=CCC=CC3)[C@H]2SC1,-4.57% [at 42.5 µM] (inactive)
17,C#CC(O)C(CC)CCCC (stereo not drawn),1.78% (inactive)
18,C=C1CCC2CC1C2(C)C (stereo not drawn),6.11% (inactive)
19,CC(C)CCOCc1ccccc1,-2.67% (inactive)

row,SMILES,activation
1,CC1(C)C(=O)N(Cl)C(=O)N1Br,1.5% (inactive)
2,CCOc1ccc(OCC)c(Cl)c1,-3.81% (inactive)
3,c1ccc(-c2nc[nH]c2-c2ccccc2)cc1,1.63% [at 42.5 µM] (inactive)
4,CCOc1ccc2nc(S(N)(=O)=O)sc2c1,7.52% [at 42.5 µM] (inactive)
5,O=C1CC[C@@H](C(=O)O)N1,-0.116% [at 42.5 µM] (inactive)
6,O=C(O)CNC(=O)CNC(=O)CNC(=O)CSC(=O)c1ccccc1,-13.7% [at 42.5 µM] (inactive)
7,CC(O)CC(C)O (stereo not drawn),0.715% (inactive)
8,Clc1sc(Cl)c(Cl)c1Cl,-5.28% (inactive)
9,C/C=C(\C)C(C)=O,-1.76% (inactive)
10,CC1=NN(c2cccc(S(=O)(=O)O)c2)C(=O)C1,1.95% (inactive)
11,C=CCOC(=O)c1ccc(C(=O)OCC=C)c(C(=O)OCC=C)c1,0.414% (inactive)
12,Cc1ccc(N)cc1S(=O)(=O)O,2.85% (inactive)
13,CC(C)(CO)[N+](=O)[O-],7.67% (inactive)
14,C[Si](C)(C)O[Si](O)(O)O,6.93% (inactive)
15,N[C@@H](CCC(=O)O)C(=O)O,7.67% (inactive)
16,C=C(C)C1CC=C(C)C(=O)C1 (stereo not drawn),-0.246% (inactive)
17,CC(CO)(CO)[N+](=O)[O-],2.48% (inactive)
18,NNC(=O)CP(=O)(c1ccccc1)c1ccccc1,-10.7% [at 42.5 µM] (inactive)
19,C=CCCC(=O)O,-8.39% (inactive)

# Target: D(2) dopamine receptor (Homo sapiens) (UniProt P14416)
# Experiment: Dopamine D2 receptor (DRD2) small molecule antagonists, cell-based qHTS assay (AID 1963595; active means well fitted inhibition curve with a large enough effect in the signal ratio in the repeat runs, with a control signal flat; the % refers to the signal ratio)
# Details: HEK293-DRD2 cAMP HTRF antagonist mode; series mostly up to 92.4 µM; activity change, negative = inhibition: at the top concentration
# Method in brief: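 HEK293 cells stably expressing DRD2 were preincubated with 0.1 mM Ro20-1724, then with compound for 10 min at room temperature. Cells were stimulated with 200 nM NKH477 plus 12 nM quinpirole for 30 min, and cAMP was read by HTRF.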
row,SMILES,"activity change, negative = inhibition"
1,OC[C@H]1O[C@@H]2O[C@H]3[C@H](O)[C@@H](O)[C@@H](O[C@H]4[C@H](O)[C@@H](O)[C@@H](O[C@H]5[C@H](O)[C@@H](O)[C@@H](O[C@H]6[C@H](O)[C@@H](O)[C@@H](O[C@H]7[C@H](O)[C@@H](O)[C@@H](O[C@H]8[C@H](O)[C@@H](O)[C@@H](O[C@H]9[C@H](O)[C@@H](O)[C@@H](O[C@H]1[C@H](O)[C@H]2O)O[C@@H]9CO)O[C@@H]8CO)O[C@@H]7CO)O[C@@H]6CO)O[C@@H]5CO)O[C@@H]4CO)O[C@@H]3CO,2.75% [at 42.5 µM] (inactive)
2,CCCCCCCCCCCCOC(C)=O,-0.999% (inactive)
3,S=C(S)NCCNC(=S)S,-2.13% (inactive)
4,C=Cc1ccc(C(C)(C)C)cc1,-6.93% (inactive)
5,O=c1c2ccccc2oc2ccccc12,-1.82% (inactive)
6,CC(=O)Nc1ccc(S(=O)(=O)Cl)cc1,6.52% (inactive)
7,CC(C)(C)C(=O)CCc1ccc(Cl)cc1,-1.47% (inactive)
8,CC(=O)NNC(C)=O,-4.6% (inactive)
9,O=[N+]([O-])c1ccc(Cl)cc1Cl,2.7% (inactive)
10,OCC1CC=CCC1 (stereo not drawn),-1.02% (inactive)
11,C=CCN(CC=C)CC=C,8.28% (inactive)
12,NCCCN(CCO)CCO,-1.05% (inactive)
13,CC1=C(C(=O)O)N2C(=O)[C@@H](NC(=O)[C@H](N)C3=CCC=CC3)[C@H]2SC1,12.8% [at 42.5 µM] (inactive)
14,C=C1CCC2CC1C2(C)C (stereo not drawn),5.26% (inactive)
15,CC(C)CCOCc1ccccc1,-1.54% (inactive)
16,CC1(C)C(=O)N(Cl)C(=O)N1Br,0.943% (inactive)
17,CCOc1ccc(OCC)c(Cl)c1,-4.75% (inactive)
18,c1ccc(-c2nc[nH]c2-c2ccccc2)cc1,9.42% [at 42.5 µM] (inactive)

row,SMILES,"activity change, negative = inhibition"
1,CCOc1ccc2nc(S(N)(=O)=O)sc2c1,2.35% [at 42.5 µM] (inactive)
2,O=C1CC[C@@H](C(=O)O)N1,-1.81% [at 42.5 µM] (inactive)
3,CCCCC(CC)C(=O)OCCOCCOCCOCCOC(=O)C(CC)CCCC (stereo not drawn),-16.3% (inactive)
4,O=C(O)CNC(=O)CNC(=O)CNC(=O)CSC(=O)c1ccccc1,-0.0526% [at 42.5 µM] (inactive)
5,CC(O)CC(C)O (stereo not drawn),1.87% (inactive)
6,Clc1sc(Cl)c(Cl)c1Cl,-22% (inactive)
7,C/C=C(\C)C(C)=O,7.35% (inactive)
8,CC1=NN(c2cccc(S(=O)(=O)O)c2)C(=O)C1,-4.26% (inactive)
9,C=CCOC(=O)c1ccc(C(=O)OCC=C)c(C(=O)OCC=C)c1,-1.26% (inactive)
10,Cc1ccc(N)cc1S(=O)(=O)O,-0.859% (inactive)
11,CC(C)(CO)[N+](=O)[O-],2.35% (inactive)
12,C[Si](C)(C)O[Si](O)(O)O,2.78% (inactive)
13,CC(Cc1ccccc1)(NC(=O)CN)c1ccccc1 (stereo not drawn),3.36% [at 42.5 µM] (inactive)
14,C=C(C)C1CC=C(C)C(=O)C1 (stereo not drawn),-1.3% (inactive)
15,CC(CO)(CO)[N+](=O)[O-],1.74% (inactive)
16,NNC(=O)CP(=O)(c1ccccc1)c1ccccc1,-1.45% [at 42.5 µM] (inactive)
17,C=CCCC(=O)O,-0.924% (inactive)
